PubChem BioAssay

Target: Alpha-2C adrenergic receptor (Homo sapiens) (UniProt P18825)
Assay: modulators of alpha2C/GIRK thallium flux, primary screen, cell-based, HEK293 alpha2C/GIRK1/2 (AID 624);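 also: slope of fluorescence ratio to pre-addition baseline per second over 15 to 24 s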
Conditions: thallium flux BTC fluorescence, at 10 µM, actives lie on both sides;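 active = fluorescence slope after compound addition differing from the mean of all screened samples at 99.7% confidence, in either direction; inactive = the rest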

Chain of Alpha-2C adrenergic receptor (Homo sapiens) (P18825 whole entry, looked up): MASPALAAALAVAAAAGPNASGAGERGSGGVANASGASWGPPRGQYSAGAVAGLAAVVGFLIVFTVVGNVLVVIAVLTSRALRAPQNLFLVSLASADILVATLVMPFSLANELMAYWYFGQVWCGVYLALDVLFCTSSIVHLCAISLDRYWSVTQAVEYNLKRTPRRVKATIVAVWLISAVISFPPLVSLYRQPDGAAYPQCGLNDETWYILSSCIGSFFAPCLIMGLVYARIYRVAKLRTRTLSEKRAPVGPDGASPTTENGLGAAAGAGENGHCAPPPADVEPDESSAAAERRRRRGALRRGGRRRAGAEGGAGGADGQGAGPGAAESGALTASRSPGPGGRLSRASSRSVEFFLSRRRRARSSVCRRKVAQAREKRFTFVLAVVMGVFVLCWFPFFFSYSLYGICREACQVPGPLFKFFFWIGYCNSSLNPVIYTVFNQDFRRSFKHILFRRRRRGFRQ

slope, inactive:
O=C(c1ccccc1F)N1CCC(N2CCCCCC2)CC1 0.00789
CCOc1ccc(CCNC(=O)C(O)c2ccccc2)cc1 (stereo not given) 0.0068
CCN(CC)CCN1C(=O)C(=O)/C(=C(/O)c2ccc(C)cc2)C1c1cccnc1 (stereo not given) 0.00669
C=CCOC(=O)C1=C(C)NC(SCC(=O)N(CC)CC)=C(C#N)C1c1ccco1 (stereo not given) 0.00442
CCOC(=O)CSc1nc(N)c(C#N)c(-c2ccc(OC)cc2)c1C#N 0.00551
COc1ccc(OC)c(NC(=O)CSC2=C(C#N)C(c3ccco3)C3=C(CCCC3=O)N2)c1 (stereo not given) 0.00599
CCCOc1ccc(N2C(=O)CC(N(Cc3ccc(S(N)(=O)=O)cc3)C(=O)CC)C2=O)cc1 (stereo not given) 0.00479
Cc1ccc2[nH]c3c(c2c1)CCCC3C(N)=O (stereo not given) 0.00527
COc1ccc(C=NCCC2(O)CC(C)N(C)CC2C)cc1 (stereo not given) 0.00607
CC(C)(C)C1CCC2(CC1)C(C#N)=C(SCC(=O)Nc1ccccc1)NC(=O)C2C#N (stereo not given) 0.0063
CC1(C)Cc2c(C#N)c(NCCc3ccccc3)nc(-c3ccco3)c2CO1 0.00499
CCOC(=O)c1cc2cc(OC)ccc2[nH]1 0.00467
COC(=O)CSC1=C(C#N)C(=O)NC2(CCCCC2)S1 0.00592
CCOC(=O)CC1=C(C(=O)OCC)C(c2ccc(OC)c(OC)c2)C(C#N)=C(N)O1 (stereo not given) 0.00447
COC(=O)c1ccc(OC(=O)c2ccc(OC)c(OC)c2)c(OC)c1 0.00612
